Screens as filed in PubChem.
An excerpt weighted towards active compounds, which were near 3.1% of everything screened.
S1P3 antag: antagonists of human S1P3 receptor. Q99500. inhibition, % at 4.98 µM. CHO S1P3 NFAT-BLA reporter, FRET fluorescence, antagonist mode. 170,000 compounds, 0.27% hits;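 active = inhibition above the plate cutoff, the mean inhibition of test wells on that plate plus 3 SD, cut at about 28% in these data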;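 also: cells challenged with S1P at its EC80 of 0.8 µM; blue over green emission ratio from cleaved BLA substrate after 4 h stimulation; 0% = S1P-stimulated wells and 100% = unstimulated DMSO-only wells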
Target sequence (Q99500 whole entry, looked up): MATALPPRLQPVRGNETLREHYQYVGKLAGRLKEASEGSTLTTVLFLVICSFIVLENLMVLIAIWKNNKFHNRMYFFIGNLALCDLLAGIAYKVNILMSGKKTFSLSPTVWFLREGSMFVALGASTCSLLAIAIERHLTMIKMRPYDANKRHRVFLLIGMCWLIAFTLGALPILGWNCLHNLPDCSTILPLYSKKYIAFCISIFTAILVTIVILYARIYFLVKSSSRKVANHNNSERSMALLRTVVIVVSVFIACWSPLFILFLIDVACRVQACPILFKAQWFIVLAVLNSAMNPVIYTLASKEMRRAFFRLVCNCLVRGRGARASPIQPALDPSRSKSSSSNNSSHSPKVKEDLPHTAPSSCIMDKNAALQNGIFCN
EP2 antag: blocks the human prostaglandin E2 receptor EP2. P43116. C6 glioma cells expressing human EP2, cAMP TR-FRET; cells stimulated with saturating PGE2. inhibition, % at 25 µM. 260,000 compounds, 0.52% hits. AID 1422;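 active = percent inhibition above 40 after rounding to a whole number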;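 also: rat C6 glioma host cells with rolipram phosphodiesterase inhibitor present; the protocol text gives 20 µM as final concentration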
KCC2 mod: KCC2 (human) Cl- transport modulation. Q9H2X9. KCC2 cells, thallium flux FluoZin-2 fluorescence. B-score of Tl+ flux slope (higher = more flux/activation; lower = inhibition) at 10 µM. 190,000 compounds, 2.2% hits. AID 1456;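 active = thallium flux slope and its plate-corrected score both differing from the plate sample mean at a set confidence after two filtering rounds, in either direction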;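 also: slope of fluorescence scaled to starting intensity during 10 to 20 s after thallium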
EP2 mod: modulates human prostaglandin E2 receptor EP2 signaling; 260,000 compounds, 0.83% hits; induction, % at 25 µM; P43116; AID 940; EP2-expressing cells, cAMP HTRF FRET, PGE2 co-stimulation;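 active = compounds whose cAMP rise, as percent of the full-agonist control response, exceeds 60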;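 also: rat C6 glioma line stably carrying human EP2 under a CMV promoter; the protocol text gives 20 µM as final concentration; 100% = response of wells given 1 µM PGE2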
EP2 cAMP induct: human EP2 receptor cAMP induction, negative in counter-screens | shares compounds with EP2 mod | C6 glioma EP2 cells, cAMP HTRF induction; plus low (about EC15) PGE2 agonist | calls only at 20 µM (by protocol) | 1,300 compounds, 47% hits;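 active = cAMP induction above 50% in the main assay while under 30% in all four parallel counter assays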;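 also: rat C6 glioma cells stably expressing human EP2 receptor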
* hit, by the source's call; i = inactive; . = no result given; + = active, no number; ! = not confirmed by another sample.

SMILES | S1P3 antag | EP2 antag | KCC2 mod | EP2 mod | EP2 cAMP induct
COc1ccc(S(=O)(=O)N(CCc2ccccc2)CC(N)=O)cc1 | -18 | 5 | -2.1 | -27 | .
CC(OC(=O)c1ccc(S(=O)(=O)NCc2ccco2)cc1)C(=O)Nc1ccc(Cl)cn1 (configuration not stated) | -8 | 3 | 0.75 | -48 | .
O=C(Nc1ccc2c(c1)OCCO2)C1CCCN1C(=O)NCc1ccccc1 (configuration not stated) | . | 9 | . | 3 | .
CCSc1nc2ccccc2n1S(=O)(=O)c1ccccc1 | -11 | 8 | 0.99 | 46 | .
OC1(c2ccc(Cl)cc2)CN(c2ccccc2)C2=[N+]1CCS2 (configuration not stated) | 9 | 4 | -0.8 | 68* | +
O=C(Nc1cccc(Cl)c1N1CCCCC1)c1ccc2c(c1)OCCO2 | 7 | 5 | . | 74* | i
COC(=O)c1ccc(N2CCN(C(C)=O)CC2)c(NC(=O)COc2ccccc2C)c1 | -16 | 13 | -1.3 | -39 | .
O=S(=O)(NCc1cccnc1)c1cccn1-c1ncc(C(F)(F)F)cc1Cl | -12 | 4 | 0.016 | -55 | .
CCN(CC)c1ccc(CN2CCc3c(nc(C)[nH]c3=O)C2)cc1 | . | 9 | . | -17 | .
COc1cc(C2C3=C(CC(C)(C)CC3=O)NC3=C2C(=O)CC(C)(C)C3)ccc1OCC#N | . | 13 | . | 8 | .
CC(=O)OC(COCc1ccccc1)Cn1cnc2ccccc21 (configuration not stated) | . | 10 | . | 11 | .
COc1ccc(Nc2ncnc3c2cnn3-c2ccccc2)cc1OC | 23 | 16 | 0.23 | -1 | .
CSc1cccc(NC(=O)C2CCN(S(=O)(=O)c3ccc(Cl)cc3)CC2)c1 | . | 9 | . | -105 | .
CCCCN1C(=O)/C(=C2\SC(N3CCCCC3)=NC2=O)c2ccccc21 | -11 | 7 | . | 65* | +
CCOC(=O)c1ccc2nc(C(F)(F)F)[nH]c(=O)c2c1 | -15 | 13 | -0.012 | 73* | i
CCOC(=O)c1c(NC(=O)CC(C)C)sc(C(C)=O)c1C | . | 6 | -0.16 | 52 | i
CCCOc1ccccc1CN1CCC(NC(C)=O)(c2ccccc2F)CC1 | . | 5 | . | -17 | .
O=C(CSCc1cccc(Cl)c1)Nc1ccccc1-c1ccccc1 | 2 | 9 | -1.3 | 67* | +
CCOC(=O)c1ccc(NC(=O)CSc2nnnn2-c2ccc(OC)cc2)cc1 | . | 8 | . | -62 | .
CN(c1ccccc1)c1nc(N2CCCC2)nc(-n2ccnc2)n1 | -28 | 13 | . | 82* | +
O=C(Nc1ccccc1Cl)N1CCSc2ccccc21 | 6 | 9 | -0.42 | 77* | +
Cc1c(-c2n[nH]c(=S)n2-c2ccc(C(F)(F)F)cc2)nnn1-c1ccccc1 | 2 | 3 | 1.6 | 9 | .
COc1ccc(Nc2nc(-c3cc4cccc(OC)c4oc3=O)cs2)cc1 | -19 | 6 | -0.1 | 71* | +
CCOC(=O)C(=O)N1N=C(c2ccc(C)cc2)CC1(O)C(F)(F)F (configuration not stated) | . | 3 | . | -30 | .
CCCCc1nnc(SCCSc2nnc(CCCC)n2N)n1N | 7 | 10 | 1.5 | 81* | i
SMILES | S1P3 antag | EP2 antag | KCC2 mod | EP2 mod | EP2 cAMP induct
O=C(Nc1nnc(C2CCCCC2)s1)c1cc2cc(Br)ccc2oc1=O | . | 6 | . | 4 | .
Cc1oc2ccccc2[n+]1CCCS(=O)(=O)[O-] | . | 10 | . | -33 | .
O=C1C2C3c4ccccc4C(c4ccccc43)C2c2nc3ccccc3n21 (configuration not stated) | . | 13 | -1.4 | 74* | +
CCc1ccc(OCc2nnc(SCC(=O)O)n2CC)cc1 | . | 13 | . | 23 | .
CCOc1cc(/C=N/Nc2nc(N3CCCC3)nc(N3CCCC3)n2)ccc1O | . | 15 | -0.43 | 17 | .
CCn1c(CNc2ccc(OC)cc2)nnc1SCC(=O)Nc1cccc(C)c1 | . | 23 | . | -7 | .
Cc1cc(C)c2cc(C)c(SCC(=O)NCc3ccco3)nc2c1 | -8 | 7 | -0.016 | 77* | +
COc1ccc(OC)c(-c2cc(C(=O)N3CCCc4ccccc43)no2)c1 | -18 | 3 | . | 27 | .
C/C(=N\NC(=S)Nc1cc(S(=O)(=O)N2CCOCC2)ccc1Cl)c1ccc(N2CCOCC2)cc1 | -7 | 9 | 1.4 | -19 | .
O=C(Cc1cccc(Cl)c1)NCCN1CCC(O)(c2ccc(F)cc2)CC1 | . | 5 | . | -22 | .
COc1ccc(OC)c(C2=Nn3c(nnc3-c3ccco3)SC2)c1 | . | 1 | -1.2 | 74* | +
Cc1noc(C)c1CSc1nc2ccccc2c(=O)n1-c1ccc(F)cc1F | 10 | . | . | 56 | +
CCn1c(=O)c(C(=O)NNC(=O)C(C)C)c(O)c2ccccc21 | . | 22 | . | -24 | .
Cc1sc2ncnc(N(C)Cc3cccs3)c2c1C | . | 14 | -2.2 | 52 | +
CC(C)OC(=O)c1c(NC(=O)c2ccco2)sc2c1CCCCC2 | . | 14 | . | 58 | i
COc1ccc(OC)c(NC(=O)CSc2nc3cc(C)ccc3cc2C)c1 | . | 11 | . | 30 | .
N#Cc1ccccc1N=C1CCCN1Cc1ccccc1 | 15 | 12 | . | 33 | .
Cc1ccc(S(=O)(=O)N2CCCC(C(=O)NCc3ccncc3)C2)cc1 (configuration not stated) | . | 10 | . | -22 | .
O=c1[nH]c2ccc(Cl)cc2c(-c2ccccc2)c1N1CCOCC1 | -19 | 5 | -0.45 | 69* | i
O=C1NC2(CCN(C(=O)C3CCCC3)CC2)Nc2ccccc21 | . | 8 | . | -3 | .
Cc1cc(-c2ccccc2)nc2cc(C(=O)N(Cc3ccccc3)Cc3ccccc3)nn12 | . | 7 | -1.5 | 72* | +
C=CCn1c(SCc2c(C)noc2C)nc2ccccc2c1=O | . | 3 | 0.083 | 71* | i
COc1ccc(Nc2cc(C)nc(N3CCOCC3)n2)cc1 | -26 | 13 | -0.19 | 27 | .
CCOc1ccccc1CNC(=O)C1CCCN(c2nc3ccccc3o2)C1 (configuration not stated) | -34 | 1 | . | 7 | .
CC1(C)C(C(=O)O)N2C(=O)C(NC(=O)C(C(=O)O)c3ccccc3)C2S1=O (configuration not stated) | . | 14 | . | 12 | .
SMILES | S1P3 antag | EP2 antag | KCC2 mod | EP2 mod | EP2 cAMP induct
COc1ccc(C(=O)Nc2cc(C)nn2-c2nc3ccccc3[nH]2)c(OC)c1 | 5 | 7 | 0.28 | 70* | +
Cc1sc2c(c1C)c(=O)n(-c1ccc(F)cc1)c(=O)n2CC(=O)NCc1ccco1 | . | 10 | . | 21 | .
CC(=O)Nc1ccc(C2=NN(c3ccccc3)C(c3cccs3)C2)cc1 (configuration not stated) | 6 | 11 | 0.38 | 76* | i
O=C1NC2(CCN(C(=O)C3(c4ccccc4)CCCC3)CC2)Oc2ccccc21 | . | 5 | . | 10 | .
NNC(=O)c1ccc(S(=O)(=O)N2CCOCC2)cc1 | . | 11 | . | -13 | .
COc1cccc(NC(=O)CSc2nnc(-c3ccncc3)n2C2CCCCC2)c1 | . | 17 | . | -27 | .
COc1ccc(C2/C=C\CN(C(=O)CC(C)(C)C)CC(=O)N2Cc2ccc(F)cc2)cc1 (configuration not stated) | . | 12 | -2.4 | 28 | .
CCOC(=O)c1c(NC(=O)c2cccnc2)sc(C)c1C | . | 13 | 0.19 | 52 | +
COc1cc(S(=O)(=O)N(Cc2cccnc2)Cc2ccco2)ccc1-n1cnnn1 | -14 | 10 | 0.16 | 79*! | i
Cc1nc2ccccn2c1C(=O)CSc1ccccc1Cl | . | 21 | -1.2 | 31 | .
CNc1nc(Cl)c(SC)c(N2CCOCC2)n1 | 12 | 4 | -0.24 | -5 | .
